# Assay outcomes from PubChem BioAssay.
# Mdm2-MdmX inh – disrupts the human Mdm2-MdmX interaction; AID 485346; inhibition, % at 8 µM; SaOS-2 split-luciferase Mdm2/MdmX complementation, luminescence; 330,000 compounds, 3% hits;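 active = inhibition of at least 50% at 8 µM in the primary screen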
# Target sequence (O15151 whole entry, looked up): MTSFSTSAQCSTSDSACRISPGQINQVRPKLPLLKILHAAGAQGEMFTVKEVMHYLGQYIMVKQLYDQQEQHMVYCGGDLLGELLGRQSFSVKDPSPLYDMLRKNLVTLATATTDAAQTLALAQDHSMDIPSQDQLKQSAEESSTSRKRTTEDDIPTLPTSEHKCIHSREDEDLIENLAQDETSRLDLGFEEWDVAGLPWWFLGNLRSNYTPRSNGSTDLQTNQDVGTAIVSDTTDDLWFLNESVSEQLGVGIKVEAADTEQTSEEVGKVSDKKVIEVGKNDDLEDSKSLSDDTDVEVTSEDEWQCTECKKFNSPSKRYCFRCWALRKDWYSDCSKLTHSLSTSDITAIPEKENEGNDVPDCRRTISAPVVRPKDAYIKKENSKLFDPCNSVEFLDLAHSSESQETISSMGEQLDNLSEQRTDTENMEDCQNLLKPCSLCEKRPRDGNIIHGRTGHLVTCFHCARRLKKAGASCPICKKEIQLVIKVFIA
# Target sequence (Q00987 whole entry, looked up): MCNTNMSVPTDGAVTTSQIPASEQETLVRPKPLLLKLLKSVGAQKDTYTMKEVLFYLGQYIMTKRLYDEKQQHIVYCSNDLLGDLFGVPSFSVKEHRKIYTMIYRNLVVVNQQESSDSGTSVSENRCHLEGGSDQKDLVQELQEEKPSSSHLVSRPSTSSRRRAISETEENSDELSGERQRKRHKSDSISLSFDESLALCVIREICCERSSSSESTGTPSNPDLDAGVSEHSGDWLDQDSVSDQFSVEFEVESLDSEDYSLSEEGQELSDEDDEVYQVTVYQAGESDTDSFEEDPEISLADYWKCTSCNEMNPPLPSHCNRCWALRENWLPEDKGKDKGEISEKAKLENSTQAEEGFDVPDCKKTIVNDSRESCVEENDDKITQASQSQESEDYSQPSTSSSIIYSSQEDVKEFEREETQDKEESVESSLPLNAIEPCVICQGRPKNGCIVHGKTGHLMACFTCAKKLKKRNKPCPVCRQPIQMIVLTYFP
# Gli-Sufu block – antagonists of Gli-Sufu signaling | Sufu-KO-LIGHT fibroblasts, Gli luciferase reporter luminescence | inhibition, % at 5 µM | 340,000 compounds, 0.74% hits | AID 588413;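 active = inhibition above about 55%, limit read from the data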;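 also: 0% = DMSO-treated cells and 100% = wells with medium but no cells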
# CSC inhib – cancer stem cell inhibition. cancer stem cell-like cells viability, luminescence. 300,000 compounds, 1.1% hits. AID 2717. inhibition, % at 7.5 µM; in the data active = inhibition above about 75%; inconclusive = no clear call, values can overlap the other calls; tested in HMLE shEcad cells
# aSyn UTR inh – 5' untranslated region of α-synuclein, MLPCN primary screen; 300,000 compounds, 0.82% hits; alpha-synuclein 5'UTR reporter, inhibitor activity; inhibition, % (tested at 7.5 µM); AID 1813; in the data active = inhibition above about 60%; inconclusive = no clear call, values can overlap the other calls;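 also: H4 neuroglioblastoma cells stably carrying SNCA 5'UTR luciferase fusion; 0% = DMSO wells and 100% = positive control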
# 697 NFkB inh – inhibitors of the PMA/ionomycin-induced NF-kB reporter in 697 B cells; AID 435022; 697 B-cell NF-kB luciferase reporter, 16 h; 330,000 compounds, 0.33% hits; inhibition, % at 4 µM; in the data active = inhibition above about 35%
# Jurkat NFkB inh – inhibitors of the PMA/ionomycin-induced NF-kB reporter in Jurkat cells; 330,000 compounds, 0.53% hits; PMA/ionomycin-induced NF-kB luciferase reporter, luminescence; AID 435003; inhibition, % at 4 µM; in the data active = inhibition above about 50%
# Mdm2 MdmX conf – human Mdm2/MdmX binding inhibition, confirmed | shares compounds with Mdm2-MdmX inh | luminescent assay | inhibition, % at 8 µM | 10,000 compounds, 55% hits; in the data active = inhibition above about 40%
# FLuc counter – counter-screen for Mdm2/MdmX inhibitors: full-length luciferase; 6,200 compounds, 77% hits; inhibition, % at 8 µM; SaOS-2 full-length luciferase counterscreen, luminescence; shares compounds with Mdm2-MdmX inh;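 active = mean inhibition at 8 µM reaching about 37%, which flags the compound as non-specific, limit read from the data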;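 also: p53-null SaOS-2 cells with luciferase driven by a doxycycline-inducible promoter; compound on cells about two nights before reading with doxycycline added after day one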
# Active calls of the source: *; ? = inconclusive; nt = not tested or not shown. Only some compounds are listed: those with a hit (about 4.5% of all), similar ones and a draw of the others.
SMILES,Mdm2-MdmX inh,Gli-Sufu block,CSC inhib,aSyn UTR inh,697 NFkB inh,Jurkat NFkB inh,Mdm2 MdmX conf,FLuc counter
Cc1ccccc1-n1nnnc1Sc1nnnn1-c1ccccc1,98*,12,19,nt,-74,30,83*,54*
CCOC(=O)C1=C(c2ccccc2)NC(=O)NC1c1ccc(O)c(Cl)c1 (centres undefined),94*,-13,8,8,-3,-5,56*,30
COc1ccc(NC(=O)CSc2nnc(-c3cccc(O)c3)o2)cc1,-24,5,nt,-110,26,-33,nt,nt
COc1cc(Nc2nc3ccccc3nc2NS(=O)(=O)c2ccc([N+](=O)[O-])cc2)cc(OC)c1OC,68*,4,11,15,15,17,36,55*
O=C(Nc1ccc(NS(=O)(=O)c2ccccc2)cc1)c1ccc(Cl)cc1,43,4,18,-21,-33,8,nt,nt
COc1ccccc1C=NN=Cc1ccccc1O,nt,-30,nt,nt,nt,nt,nt,nt
O=C(OCc1c(-c2ccccc2)ncc2ccccc12)c1ccc(C(F)(F)F)cc1,78*,6,8,nt,0,21,0,nt
c1ccc(-c2nc(-c3ccccn3)no2)cc1,40,13,51,-18,-71,3,nt,nt
COc1cccc(-n2nnnc2SCC(=O)Nc2ccc3c(c2)OCCO3)c1,79*,3,7,3,19,5,28,nt
COc1ccc(C(=O)Cn2nc(CNc3ccc(Br)cc3)[n+]3c2CCCCC3)cc1,26,2,13,10,8,2,nt,nt
Cc1ccc(/C=C2/Sc3ccc(C(=O)NCc4ccccn4)cc3NC2=O)cc1,70*,-14,-9,12,0,22,32,nt
COc1ccc(C(=O)c2cn(-c3cccc(Br)c3)nc2C(C)=O)cc1,22,3,-31,7,27,8,nt,nt
COc1ccc(-n2nc(C#N)c(Cl)cc2=O)cc1,100*,19,nt,nt,4,21,100*,53*
O=C(OCc1ccc(Cl)c(Cl)c1)c1ccc[nH]1,-21,-71,-6,-82,-42,-35,nt,nt
O=C(NNC(=O)C(c1ccccc1)c1ccccc1)c1ccccn1,66*,24,27,72*,13,14,66*,42*
Cc1occc1C(=O)O/N=C(\N)c1ccc(Cl)cc1,100*,-7,-6,-71,-55,-46,50*,148*
CC(=O)c1cccc(NC(=S)N2CCN(CCN3C(=O)c4cccc5cccc(c45)C3=O)CC2)c1,65*,6,4,45,-9,-7,-29,nt
CC(C)Nc1ccc(Nc2ccnc3cc4ccccc4cc23)cc1,95*,11,108*,99*,-30,-3,100*,51*
COc1cc(NC(=O)CSc2ccc(-c3ccccn3)nn2)cc(OC)c1,65*,21,-13,49,-8,7,59*,57*
CC(=C/c1ccccc1)/C=N/NC(=O)c1nnn(-c2nonc2N)c1CN1CCC(C)CC1,-11,17,-3,9,-15,12,nt,nt
FC(F)(F)c1ccc(CN2C[C@@H]3C(c4ccc(C(F)(F)F)cc4)C4(c5cccnc5)CC3(C4)[C@H]2c2ccccc2)cc1 (some centres undefined),65*,5,42,-1,11,13,12,nt
CC(C)CCN1CCN(Cc2cnc(N3CCCC3)s2)CC1CCO (centres undefined),6,7,-6,6,4,-4,nt,nt
Cc1noc(-c2ccc(C(F)(F)F)cc2)c1NC(=O)Nc1ccc(Cl)cc1,95*,11,52,-9,-13,9,76*,24
Cc1ccccc1-n1cnc2cc(NCc3cccs3)ccc21,32,-6,30,-31,-14,8,nt,nt
O=C(CCN1C(=O)C2CCCCC2C1=O)Nc1nc2c(F)cc(F)cc2s1 (centres undefined),-83,-38,5,nt,-75,-46,nt,nt
SMILES,Mdm2-MdmX inh,Gli-Sufu block,CSC inhib,aSyn UTR inh,697 NFkB inh,Jurkat NFkB inh,Mdm2 MdmX conf,FLuc counter
CCN1C(=O)[C@H]2[C@@H](c3ccc(-c4cccc(Cl)c4)c(OC)c3)N[C@@](Cc3ccccc3)(C(=O)OC)[C@H]2C1=O,52*,-7,13,25,4,32,29,54*
Cc1sc(NC(=O)c2ccco2)nc1-c1ccc2c(c1)CC(C)N2C(=O)C1CC1 (centres undefined),85*,-22,58,-106,-4,-4,55*,53*
CCCCNC(=O)C1CCC(CNc2nc(=S)[nH]c3ccccc23)CC1 (centres undefined),13,-5,-7,27,18,5,nt,nt
COc1cc(NC(=O)Nc2ccc3c(c2)OCO3)cc(OC)c1OC,-24,-1,-24,-34,10,-2,nt,nt
CC12CC3CC(C)(C1)CC(C(=O)N1CCN(C(=O)C4CCCO4)CC1)(C3)C2 (centres undefined),14,-1,-16,6,3,-1,nt,nt
Cc1ccnc2c1ccc1ccccc12,11,-5,-10,-22,9,-2,nt,nt
N#CC1=C2SCC(O)(c3ccccc3)N2C(=O)CC1c1ccccc1 (centres undefined),76*,27,54,-16,-42,49,74*,58*
CCC(CC)C1C(C#N)=C(N)Oc2n[nH]c(C)c21 (centres undefined),52*,6,12,12,30,1,3,nt
CCc1ccc(-c2cc(C(F)(F)F)n3nc(C(=O)Nc4cnn(Cc5ccc(C)cc5)c4)cc3n2)s1,51*,14,48,51,-26,-7,13,nt
CCOC(=O)Nc1ccc2c(c1)N(C(=O)OC)c1ccccc1CC2,nt,-3,33,-38,nt,nt,nt,nt
Cc1ccc2nc(-c3ccccc3)cc(C(=O)N(C)CC(=O)Nc3ccccc3Br)c2c1,53*,7,nt,-24,-2,-4,28,nt
O=C(CNC(=O)C(c1ccccc1)c1ccccc1)N/N=C\c1cccc(O)c1,-6,-2,3,-11,22,4,nt,nt
O=C(NCCS(=O)(=O)N1CCCCCC1)c1ccccc1,-5,-8,-11,-1,7,-5,nt,nt
O=C(c1ccco1)N1CCN(Cc2nnc(-c3cccc(Br)c3)o2)CC1,-8,-5,5,14,-8,1,nt,nt
COc1cc(CNCCCN2CCOCC2)cc(Br)c1OCc1ccc(Cl)cc1,69*,32,-9,-30,-5,20,45*,59*
CC(=O)C1=C(O)C(CSCc2ccccc2)N(C)C1=O (centres undefined),nt,5,nt,nt,nt,nt,nt,nt
O=[N+]([O-])c1ccc2nc(Cl)nc(-c3ccccc3)c2c1,96*,-1,-11,11,13,16,66*,54*
Cc1cc(C)nc(SCC(=O)Nc2ncc(Cc3ccc(Cl)c(Cl)c3)s2)n1,52*,10,11,24,-22,23,13,nt
C=C(C)[C@@H]1CC[C@]2(C(=O)O)CC[C@]3(C)C(CCC4[C@@]5(C)CC[C@H](O)C(C)(C)C5CC[C@]43C)C12 (some centres undefined),94*,-23,94*,21,-18,0,7,nt
Cc1cc2c(cc1C)CSC(c1c(O)ccc3ccccc13)SC2,75*,5,112*,40,-7,11,37,57*
